Only some compounds are listed: those with a hit (about 2.3% of all), similar ones and a draw of the others.
CHRM1 PAM = human CHRM1 positive allosteric modulation | P11229 | CHO-K1 hM1, Fluo-8 calcium fluorescence, ACh EC20; 0% = ACh EC20, 100% = maximal ACh | activation, % at 3 µM | 360,000 compounds, 0.088% hits; in the data active = activation above about 19%, passing the limit was not always enough
Target sequence (P11229 whole entry, looked up): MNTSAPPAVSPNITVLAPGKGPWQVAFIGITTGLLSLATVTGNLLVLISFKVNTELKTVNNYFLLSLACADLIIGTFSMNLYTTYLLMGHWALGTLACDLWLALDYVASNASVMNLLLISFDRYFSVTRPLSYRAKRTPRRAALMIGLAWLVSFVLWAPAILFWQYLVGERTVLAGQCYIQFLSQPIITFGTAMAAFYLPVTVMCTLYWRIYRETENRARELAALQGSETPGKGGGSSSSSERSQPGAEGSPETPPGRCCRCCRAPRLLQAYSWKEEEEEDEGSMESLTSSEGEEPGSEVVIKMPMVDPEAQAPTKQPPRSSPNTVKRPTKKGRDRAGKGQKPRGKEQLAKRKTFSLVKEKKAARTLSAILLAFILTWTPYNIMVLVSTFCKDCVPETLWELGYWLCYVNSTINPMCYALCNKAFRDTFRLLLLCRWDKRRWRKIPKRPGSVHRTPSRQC
CHO-K1 Ca antag = M1 antagonist counterscreen hit in parental CHO-K1 cells. ATP-induced calcium, Fluo-8 fluorescence. inhibition, % at 3 µM. 360,000 compounds, 0.6% hits. AID 602250;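 active = inhibition above a per-plate cutoff, the plate's mean sample inhibition plus 3 SD, cut at about 24% in these data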;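 note: 0% = DMSO plus EC80 ATP and 100% = DMSO alone without ATP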
CHO-K1 Ca ag = M1 agonist counterscreen hit in parental CHO-K1 cells | Fluo-8 calcium fluorescence; scaled to maximal ATP response, vehicle zero | 360,000 compounds, 0.48% hits | activation, % at 3 µM; in the data active = activation above about 15%;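 note: untransfected CHO-K1 host cells lacking M1 receptor as counterscreen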
M1 ag = agonists of human M1 muscarinic receptor. P11229. CHO-K1 hM1, Fluo-8 calcium fluorescence, agonist mode; 0% DMSO, 100% acetylcholine EC100. activation, % at 3 µM. 360,000 compounds, 0.33% hits. AID 588814;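 active = activation above the run's mean compound activation plus 3 SD, cut at about 16% in these data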;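 note: peak over basal fluorescence ratio within a 140 s kinetic read after compound addition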
M1 PAM parental = nonselective activator or artifact in parental CHO-K1 calcium assay; ATP EC20, Fluo-8 calcium fluorescence; 0% at ATP EC20, 100% at ATP max; activation, % at 3 µM; 360,000 compounds, 0.02% hits; AID 602247;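 active = activation above the run cutoff, the mean activation of all test compounds plus 3 SD, cut at about 40% in these data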;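 note: peak over basal fluorescence ratio in a 140 s read after ATP addition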
CHRM1 antagonist = human CHRM1 antagonism; P11229; CHO-K1 hM1, Fluo-8 calcium fluorescence, ACh EC80 antagonist; inhibition, % at 3 µM; 360,000 compounds, 1.3% hits; AID 588852;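 active = percent inhibition above its own plate's cutoff, namely the mean of that plate's compound wells plus 3 SD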;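 note: peak over basal fluorescence ratio during 140 s after agonist addition; 0% = ACh EC80 plus DMSO and 100% = DMSO alone without agonist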
* marks the source's active call; other numbers are inactive results; x = not tested or not shown; ! = not confirmed by another sample.

SMILES	CHRM1 PAM	CHO-K1 Ca antag	CHO-K1 Ca ag	M1 ag	M1 PAM parental	CHRM1 antagonist
COc1ccc(NS(=O)(=O)c2ccc(C(=O)N(C)Cc3ccc(C)o3)cc2)cc1	3.6	-3.9	13.3	19.9*	2.2	-1.5
CCc1cccc(CC)c1N1C(=O)C2=C(SCCCS2)C1=O	-15.9	12.4	26.4*	20.2*	-2.3	15.7
O=C(COC(=O)c1cc(=O)[nH]c2ccccc12)c1cccs1	1.0	29.7*	0.0	-0.3	-19.4	3.4
C[C@@H]1CCCCO[C@@H](CN(C)S(=O)(=O)c2ccccc2)[C@@H](C)CN([C@H](C)CO)C(=O)c2cc(N(C)C)ccc2O1	1.2	-10.5	0.1	-9.1	16.8	-4.0
CN(CC(=O)Nc1ccc(N2CCOCC2)cc1)C(=O)CCc1cc(C(C)(C)C)c(O)c(C(C)(C)C)c1	-1.3	-4.3	-0.2	-2.3	-25.4	4.7
Cc1noc(C)c1NC(=O)Nc1ccc2c(c1)C(=O)N([C@H](C)CO)C[C@@H](C)[C@@H](CN(C)S(=O)(=O)c1cn(C)cn1)OCCCC[C@H](C)O2	1.1	26.0*	0.4	-3.4	10.2	-3.5
CC(C)Cn1c(SCC(=O)N2CCN(S(=O)(=O)c3ccccc3)CC2)nc2ccccc21	-21.2	-0.7	2.9	-6.4	17.3	29.6*
O=C(O)c1c(-c2ccccc2)c2oc3ccccc3c2[nH]c1=O	-3.8	28.9*	0.1	-2.2	-5.2	7.3
COc1ccc(C(=O)NCC(c2cccs2)N2CCc3ccccc32)c(OC)c1 (stereo not given)	-4.4	-32.4	5.2	-1.9	57.6*	-3.9
CC1CCN(C(=O)CCS(=O)(=O)c2cc3c(cc2Cl)NC(=O)CO3)CC1	3.2	-6.1	1.3	-1.1	20.1	-11.9
CN(C)S(=O)(=O)c1cccc(NC(=O)c2ccc(S(=O)(=O)N3CCCCC3)cc2)c1	-26.8	5.3	4.2	-5.2	-6.2	26.9*
Cc1ccc(C(=O)NCC(=O)OCC(=O)N(CC(C)C)c2c(N)n(Cc3ccccc3)c(=O)[nH]c2=O)s1	4.5	-13.8	0.5	-1.3	12.0	-9.1
O=C(NNC(=O)C1CC(=O)N(c2ccc3c(c2)OCCO3)C1)c1ccc(F)cc1 (stereo not given)	10.8	27.1*	-0.2	4.3	-35.6	-3.8
COC(=O)C1CCN(C(=O)C(C)Oc2ccc(Cl)cc2Cl)CC1 (stereo not given)	7.4	-3.2	0.9	-1.3	5.5	-5.9
Cc1cc(-n2c(C)cc(C(=O)COc3ccc(F)c(F)c3)c2C)no1	-4.2	-2.1	3.6	-3.9	-5.8	5.0
Cc1ccc(NC(=O)C2CCN(S(=O)(=O)c3c(C)nn(C)c3C)CC2)c(Cl)c1	5.8	37.2*	1.7	-4.1	15.8	-9.2
Cc1cccc(CN2CCCC(C(=O)c3ccc4c5c(cccc35)CC4)C2)n1 (stereo not given)	-21.6	-9.6	2.5	-4.0	14.9	94.5*
CC1(Cc2cc(Cl)ccc2C(F)(F)F)C(=O)Nc2cc(-c3ccccc3Cl)ccc21 (stereo not given)	9.6	-25.3	-0.1	-3.1	24.3	-18.6
CC1(c2nnnn2-c2ccc3c(c2)OCCO3)CCC(=O)N1CC1CCCCC1 (stereo not given)	x	-9.3	1.0	x	2.0	x
CCOc1ccc(S(=O)(=O)n2cc(F)c(=O)[nH]c2=O)cc1[N+](=O)[O-]	0.5	-13.2	0.3	0.3	-4.0	10.3
Cc1cc(OCCCn2ccnc2)cc(C(C)C)c1	-14.7	-1.8	3.7	-6.8	4.2	26.2
O=C(Nc1cccc(F)c1)c1ccccc1	4.5	35.5*	-0.8	-3.3	-0.2	-9.0
Cc1nc2c(OCc3ccc(C#N)cc3)cccn2c1N(C)C(=O)CCC1CCCC1	-31.7	-7.4	7.5	0.5	12.8	39.6*
CCN(C(=O)CN(C)Cc1cccc(Cl)c1Cl)c1c(N)n(Cc2ccccc2)c(=O)[nH]c1=O	5.9	-12.8	0.5	-9.9	29.5	-13.8
Nc1nc(N)nc(C2C=CCCC2)n1 (stereo not given)	15.2	3.9	-0.2	6.1	-10.8	-0.8
SMILES	CHRM1 PAM	CHO-K1 Ca antag	CHO-K1 Ca ag	M1 ag	M1 PAM parental	CHRM1 antagonist
O=C(NCC(=O)N1CCN(c2ccccc2)CC1)c1ccc(Cl)cc1	3.0	0.9	-0.2	-1.6	-7.9	68.7*
CCOC(OCC)c1nc(N)[nH]c(=O)c1CCCCc1ccccc1	-0.6	-17.5	0.5	-1.1	8.5	-7.7
CCN1CCN(c2ccc(NC(=O)c3cccc(F)c3)cc2Cl)CC1	-24.6	3.2	4.2	-7.8	-0.2	53.8*
COc1ccc(CCNc2ncnc3sc(C)cc23)cc1OC	-15.4	32.1*	14.1	3.1	-12.5	41.0*
Cc1cc(C)n(-c2nc(NC(C)(C)C)nc(NC(C)(C)C)n2)n1	-7.1	21.9	0.2	-4.4	-9.6	11.8
NS(=O)(=O)c1ccc(CNc2ncnc3sccc23)cc1	3.3	-8.7	1.2	-2.3	-0.6	-7.4
Cc1c(NS(=O)(=O)c2ccc(N)cc2)c(=O)n(-c2ccccc2)n1C	15.6	-8.8	0.0	2.9	3.0	-14.0
CC(C)C[C@@H]1CN=C(N)N1C[C@@H]1CCCN1C[C@@H](C(C)C)N1C[C@@H](Cc2ccccc2)N(CCCC2CCCC2)C1=N	-5.2	-7.8	0.1	-11.0	15.7	-2.9
CN1CC(=O)N2C(c3ccc(Cl)cc3)c3[nH]c4ccccc4c3C[C@H]2C1=O (stereo not given in full)	-0.5	9.0	24.0*	-2.8	19.3	0.0
Cc1ccc(NC(=O)c2cc([N+](=O)[O-])ccc2N2CCOCC2)cc1C	6.8	8.4	-0.3	-4.8	-13.1	-5.4
O=C(CSc1nc(C(F)(F)F)cc(=O)[nH]1)Nc1cccc2ccccc12	24.4*	-4.8	-0.1	3.1	11.2	-29.3
CC1(C)[C@H]2CC=C(CN3CCC(N4CCC(C(=O)N5CCCC5)CC4)CC3)[C@@H]1C2	-25.6	5.6	0.6	-8.2	-20.3	61.9*
CSC1=NSC2=NC(=O)/C(=C/c3coc4ccc(O)cc4c3=O)C(=N)N12	-26.2	34.9*	27.2*	41.5*	-3.7	34.2*
CN1C[C@@H]2[C@@H]3C(=O)N(C)C(=O)[C@@H]3[C@](C)(C1=O)N2C(=O)c1ccc(F)cc1	2.8	-2.8	2.0	-3.1	16.7	-0.4
Cc1ccc(NC(=O)CSc2nnc(-c3cnccn3)n2Cc2ccco2)cc1	-1.4	1.8	0.4	-6.7	-6.6	1.2
Cc1ccc(OCCn2cncn2)c([N+](=O)[O-])c1	14.3	-1.0	19.1*	9.7	17.2	-7.9
CNc1cncc(-c2ccc(OC)cc2)n1	8.0	6.9	0.0	-3.4	7.5	-11.7
Cc1ccc([N+](=O)[O-])c(OCCN2CCc3ccccc3C2)c1	1.1	-4.5	0.4	-9.2	-7.7	1.3

Screening results: PubChem, The Scripps Research Institute Molecular Screening Center
